The supplement of paper PMC9262897, “Low-cost anti-mycobacterial drug discovery using engineered E. coli” (Nature Communications, 2022)
Structures can show the parent of a compound that is named as a salt. ± gives the standard deviation of the averaged measurements.

Tests used:
Assay in all cases: growth (OD600 after 10 h); higher = more growth (less inhibition)
[1] = test system: E. coli TESEC Alr+ wild-type control; conditions: compound 0.1 mM; raw OD600 reference: median of DMSO wells 0.241, cell-free background 0.041
Description: (§1)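 TESEC Mtb Alr E. coli, or the Alr+ wild-type control, in 384-well plates with Prestwick library compounds at 0.1 mM and 1% DMSO, across arabinose induction levels of 1E3 to 1E7 nM. Growth is read as OD600 after 10 h at 37 °C in triplicate biological replicates.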

[2] = test system: E. coli TESEC Mtb Alr; conditions: compound 0.1 mM
Description: as §1

[3] = test system: E. coli TESEC Mtb Asd; conditions: compound 0.1 mM
Description: (§2)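 TESEC E. coli strains in which the native enzyme is deleted and replaced by arabinose-inducible Mtb Asd, DapB, CysH or TrpD, each grown in its selective medium. Strains were screened against the Prestwick library at 0.1 mM and 1% DMSO in 384-well format at low and high arabinose induction. Growth is read as OD600 after 10 h in triplicate.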

[4] = test system: E. coli TESEC Mtb DapB; conditions: compound 0.1 mM
Description: as §2

[5] = test system: E. coli TESEC Alr+ wild-type control; conditions: compound 0.1 mM; raw OD600 reference: median of DMSO wells 0.49, cell-free background 0.052
Description: (§3)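 TESEC Mtb Alr E. coli (ΔaraC ΔtolC ΔentC Δalr ΔdadX, arabinose-inducible Mtb Alr) or the Alr+ wild-type control strain, grown in defined M9-fructose medium without D-alanine in 96-well plates with Prestwick library compounds at 0.1 mM and 1% DMSO. Low Alr induction is 0.1 µM arabinose and high induction is 10 mM arabinose.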

[6] = test system: E. coli TESEC Mtb Alr; conditions: compound 0.1 mM; remark: listed apart in the source
Description: as §3

[7] = arabinose 1000 nM, raw OD600 reference: median of DMSO wells 0.294, cell-free background 0.041
[8] = arabinose 10000 nM, raw OD600 reference: median of DMSO wells 0.264, cell-free background 0.041
[9] = arabinose 100000 nM, raw OD600 reference: median of DMSO wells 0.201, cell-free background 0.041
[10] = arabinose 1000000 nM, raw OD600 reference: median of DMSO wells 0.193, cell-free background 0.041
[11] = arabinose 10000000 nM, raw OD600 reference: median of DMSO wells 0.146, cell-free background 0.041
[12] = arabinose induction (level): High, raw OD600 reference: median of DMSO wells 0.331, cell-free background 0.041
[13] = arabinose induction (level): Low, raw OD600 reference: median of DMSO wells 0.417, cell-free background 0.041
[14] = arabinose induction (level): High, raw OD600 reference: median of DMSO wells […], cell-free background 0.041
[15] = arabinose induction (level): Low, raw OD600 reference: median of DMSO wells 0.227, cell-free background 0.041
[16] = arabinose 100 nM, raw OD600 reference: median of DMSO wells 0.413, cell-free background 0.052
[17] = arabinose 10000000 nM, raw OD600 reference: median of DMSO wells […], cell-free background 0.052

Compound	growth [1]	growth [2, 7]	growth [2, 8]	growth [2, 9]	growth [2, 10]	growth [2, 11]	growth [3, 12]	growth [3, 13]	growth [4, 14]	growth [4, 15]	growth [5]	growth [6, 16]	growth [6, 17]
Nc1ncnc2c1ncn2[C@@H]1O[C@H](CO)[C@@H](O)[C@@H]1O [Vidarabine]	0.206 ± 0.012	0.273 ± 0.022	0.243 ± 0.011	0.145 ± 0.0058	0.148 ± 0.0035	0.138 ± 0.004	0.36 ± 0.077	0.383 ± 0.0057	0.171 ± 0.03	0.21 ± 0.048	0.535 ± 0.069	0.429 ± 0.012	0.306 ± 0.0082
CO[C@H]1/C=C/O[C@@]2(C)Oc3c(C)c(O)c4c(O)c(c(/C=N/N5CCN(C6CCCC6)CC5)c(O)c4c3C2=O)NC(=O)/C(C)=C\C=C\[C@H](C)[C@H](O)[C@@H](C)[C@@H](O)[C@@H](C)[C@H](OC(C)=O)[C@@H]1C [Rifapentine]	0.0433 ± 0.00049	0.0468 ± 0.0029	0.04193 ± 0.00032	0.042 ± 0.00082	0.0431 ± 0.0013	0.04243 ± 0.00025	0.0584 ± 0.0025	0.0547 ± 0.0039	0.102 ± 0.087	0.0512 ± 0.00082	0.05153 ± 0.00031	0.0847 ± 0.014	0.0548 ± 0.0062
Cc1onc(-c2ccccc2)c1C(=O)N[C@@H]1C(=O)N2[C@@H]1SC(C)(C)[C@@H]2C(=O)O [Oxacillin sodium]	0.246 ± 0.017	0.298 ± 0.017	0.249 ± 0.012	0.198 ± 0.015	0.187 ± 0.0051	0.14 ± 0.0038	0.468 ± 0.036	0.477 ± 0.0063	0.192 ± 0.0086	0.243 ± 0.046	0.492 ± 0.054	0.421 ± 0.0073	0.362 ± 0.0089
N[C@@H](C(=O)N[C@@H]1C(=O)N2C(C(=O)O)=C(Cl)CS[C@H]12)c1ccccc1 [Cefaclor hydrate]	0.264 ± 0.0067	0.315 ± 0.0086	0.249 ± 0.0072	0.244 ± 0.025	0.1991 ± 0.0017	0.158 ± 0.021	0.333 ± 0.052	0.425 ± 0.067	0.201 ± 0.0068	0.247 ± 0.017	0.489 ± 0.033	0.224 ± 0.036	0.354 ± 0.032
CC(C)c1nc(CN(C)C(=O)N[C@H](C(=O)N[C@@H](Cc2ccccc2)C[C@H](O)[C@H](Cc2ccccc2)NC(=O)OCc2cncs2)C(C)C)cs1 [Ritonavir]	0.166 ± 0.0093	0.216 ± 0.015	0.221 ± 0.025	0.217 ± 0.012	0.114 ± 0.0092	0.159 ± 0.0028	0.245 ± 0.0089	0.15 ± 0.008	0.192 ± 0.013	0.25 ± 0.0048	0.362 ± 0.01		
CNCC[C@@H](Oc1cccc2ccccc12)c1cccs1 [(R)-Duloxetine hydrochloride]	0.11 ± 0.038	0.0692 ± 0.004	0.04907 ± 0.00032	0.0556 ± 0.002	0.0447 ± 0.0038	0.0466 ± 0.0019	0.106 ± 0.066	0.0934 ± 0.04	0.0757 ± 0.0014	0.0799 ± 0.007	0.503 ± 0.049	0.4098 ± 0.0032	0.272 ± 0.011
CNC(=C[N+](=O)[O-])NCCSCc1csc(CN(C)C)n1 [Nizatidine]	0.241 ± 0.0083	0.301 ± 0.018	0.274 ± 0.0044	0.21 ± 0.015	0.189 ± 0.0052	0.14 ± 0.0024	0.368 ± 0.033	0.438 ± 0.012	0.205 ± 0.019	0.228 ± 0.025	0.561 ± 0.066	0.408 ± 0.015	0.342 ± 0.01
CC1=C(/C=C/C(C)=C/C=C/C(C)=C\C(=O)O)C(C)(C)CCC1 [Isotretinoin]	0.245 ± 0.0032	0.274 ± 0.016	0.24 ± 0.0073	0.218 ± 0.012	0.11 ± 0.0034	0.15 ± 0.004	0.328 ± 0.098	0.365 ± 0.073	0.185 ± 0.018	0.195 ± 0.014	0.425 ± 0.028	0.438 ± 0.0094	0.251 ± 0.014
CCC(=O)OCC(=O)[C@@]1(OC(=O)CC)[C@H](C)C[C@H]2[C@H]3[C@H]([C@@H](O)C[C@@]21C)[C@@]1(C)C=CC(=O)C=C1C[C@H]3Cl [Alclometasone dipropionate]	0.21 ± 0.0058	0.318 ± 0.028	0.277 ± 0.017	0.226 ± 0.07	0.127 ± 0.022	0.217 ± 0.065	0.209 ± 0.013	0.459 ± 0.032	0.198 ± 0.0033	0.215 ± 0.0041	0.492 ± 0.04	0.401 ± 0.0078	0.241 ± 0.04
Fc1ccc([C@@H]2CCNC[C@H]2COc2ccc3c(c2)OCO3)cc1 [Paroxetine Hydrochloride]	0.178 ± 0.0068	0.172 ± 0.01	0.2021 ± 0.0013	0.129 ± 0.0033	0.05573 ± 0.00035	0.0552 ± 0.0014	0.133 ± 0.0029	0.176 ± 0.0037	0.172 ± 0.027	0.178 ± 0.0082	0.444 ± 0.026	0.384 ± 0.0066	0.134 ± 0.073
CCCCN(CCCC)CCC(O)c1cc2c(Cl)cc(Cl)cc2c2cc(C(F)(F)F)ccc12 (stereo not given) [Halofantrine hydrochloride]	0.24 ± 0.011	0.313 ± 0.006	0.31 ± 0.0059	0.2 ± 0.014	0.18 ± 0.0064	0.175 ± 0.0054	0.282 ± 0.059	0.457 ± 0.054	0.259 ± 0.018	0.291 ± 0.037	0.53 ± 0.019	0.452 ± 0.016	0.427 ± 0.019
C=CC1=C(C(=O)O)N2C(=O)[C@@H](NC(=O)/C(=N\OCC(=O)O)c3csc(N)n3)[C@H]2SC1 [Cefixime]	0.0395 ± 0.00093	0.0377 ± 0.0006	0.0408 ± 0.00017	0.03693 ± 0.00032	0.0407 ± 0.00045	0.04003 ± 0.00021	0.0679 ± 0.013	0.048 ± 0.004	0.0696 ± 0.022	0.0479 ± 0.0042	0.0448 ± 0.00017	0.0456 ± 0.00035	0.054 ± 0.001
CCCN(CCC)S(=O)(=O)c1ccc(C(=O)O)cc1 [Probenecid]	0.226 ± 0.0059	0.254 ± 0.0078	0.261 ± 0.011	0.221 ± 0.047	0.153 ± 0.0022	0.159 ± 0.0038	0.346 ± 0.12	0.371 ± 0.07	0.232 ± 0.0066	0.223 ± 0.02	0.49 ± 0.048	0.4 ± 0.016	0.267 ± 0.0045
CN(C)CCCN1c2ccccc2Sc2ccccc21 [Promazine hydrochloride]	0.189 ± 0.0053	0.227 ± 0.011	0.2724 ± 0.002	0.192 ± 0.01	0.129 ± 0.0026	0.158 ± 0.004	0.187 ± 0.03	0.261 ± 0.023	0.195 ± 0.017	0.254 ± 0.033	0.523 ± 0.031	0.415 ± 0.0068	0.273 ± 0.0038
